In PubChem BioAssay AID1159580 (chemical genetic matrix, 2015):
Among all 5,500 compounds or so, about 2,000 (36%) were called active. Not shown: some 18% with an inconclusive outcome. The list shows a part of the results. A number with no mark means an inactive call. Rule as the data show it: active = normalized growth mostly below about 0.91 (no sharp cut-off); inconclusive = no clear call, values can overlap the other calls; inactive = mostly above about 0.92.

Assay: chemical genetic growth profiling, strain panel (AID 1159580);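 also: tested at 20 µM; growth read once vehicle control cultures reached saturation at 30 °C; 1 = growth at the plate median or of vehicle wells; lower values mean less growth of the strain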
Conditions: S. cerevisiae deletion strains, growth OD

Compound: C[C@@H](N)CO
- normalized growth (locus YAL021C, strain ccr4, hits give low values): 0.998
- normalized growth (locus YAL026C, strain drs2, hits give low values): 0.992
- normalized growth (locus YAL030W, strain snc1, hits give low values): 0.985
- normalized growth (locus YBL061C, strain skt5, hits give low values): 0.994
- normalized growth (locus YBR009C, strain hhf1, hits give low values): 1.01
- normalized growth (locus YBR023C, strain chs3, hits give low values): 0.987
- normalized growth (locus YBR171W, strain sec66, hits give low values): 0.967
- normalized growth (locus YBR231C, strain swc5, hits give low values): 0.991
- normalized growth (locus YBR279W, strain paf1, hits give low values): 0.987
- normalized growth (locus YCL011C, strain gbp2, hits give low values): 0.997
- normalized growth (locus YCL016C, strain dcc1, hits give low values): 0.991
- normalized growth (locus YCL069W, strain vba3, hits give low values): 0.988
- normalized growth (locus YCR088W, strain abp1, hits give low values): 0.993
- normalized growth (locus YDL005C, strain med2, hits give low values): 0.961
- normalized growth (locus YDL040C, strain nat1, hits give low values): 0.976
- normalized growth (locus YDR001C, strain nth1, hits give low values): 0.983
- normalized growth (locus YDR069C, strain doa4, hits give low values): 0.967
- normalized growth (locus YDR137W, strain rgp1, hits give low values): 0.979
- normalized growth (locus YDR159W, strain sac3, hits give low values): 0.972
- normalized growth (locus YDR195W, strain ref2): 0.954
- normalized growth (locus YDR297W, strain sur2, hits give low values): 1
- normalized growth (locus YDR334W, strain swr1, hits give low values): 0.989
- normalized growth (locus YDR335W, strain msn5, hits give low values): 0.995
- normalized growth (locus YDR392W, strain spt3, hits give low values): 0.979
- normalized growth (locus YEL003W, strain gim4, hits give low values): 0.997
- normalized growth (locus YEL037C, strain rad23, hits give low values): 1
- normalized growth (locus YEL061C, strain CIN8 (second series), hits give low values): 1.01
- normalized growth (locus YER015W, strain faa2, hits give low values): 0.989
- normalized growth (locus YER016W, strain bim1, hits give low values): 0.996
- normalized growth (locus YER111C, strain swi4, hits give low values): 0.973
- normalized growth (locus YER155C, strain BEM2 (second series), hits give low values): 0.984
- normalized growth (locus YFR010W, strain ubp6, hits give low values): 1
- normalized growth (locus YGL167C, strain pmr1, hits give low values): 0.984
- normalized growth (locus YGL173C, strain kem1, hits give low values): 1
- normalized growth (locus YGL227W, strain vid30, hits give low values): 0.973
- normalized growth (locus YGL240W, strain doc1, hits give low values): 1.01
- normalized growth (locus YGL253W, strain hxk2, hits give low values): 0.989
- normalized growth (locus YHR013C, strain ard1, hits give low values): 1
- normalized growth (locus YHR027C, strain rpn1, hits give low values): 0.995
- normalized growth (locus YHR030C, strain SLT2, hits give low values): 0.984
- normalized growth (locus YHR079C, strain IRE1, hits give low values): 0.974
- normalized growth (locus YHR142W, strain chs7, hits give low values): 0.98
- normalized growth (locus YJL092W, strain hpr5, hits give low values): 0.996
- normalized growth (locus YJL095W, strain BCK1 (second series), hits give low values): 0.996
- normalized growth (locus YJL095W, strain BCK1, hits give low values): 0.975
- normalized growth (locus YJL115W, strain asf1, hits give low values): 1
- normalized growth (locus YJL129C, strain trk1, hits give low values): 0.989
- normalized growth (locus YJL154C, strain vps35, hits give low values): 0.996
- normalized growth (locus YJL164C, strain tpk1, hits give low values): 1.01
- normalized growth (locus YJL166W, strain qcr8, hits give low values): 1
- normalized growth (locus YJL187C, strain SWE1, hits give low values): 0.988
- normalized growth (locus YJR066W, strain TOR1, hits give low values): 0.914
- normalized growth (locus YKL160W, strain elf1, hits give low values): 0.968
- normalized growth (locus YKR026C, strain gcn3, hits give low values): 0.995
- normalized growth (locus YKR091W, strain srl3, hits give low values): 0.977
- normalized growth (locus YLL001W, strain dnm1, hits give low values): 0.986
- normalized growth (locus YLL026W, hits give low values): 0.994
- normalized growth (locus YLL041C, strain sdh2, hits give low values): 0.997
- normalized growth (locus YLR027C, strain aat2, hits give low values): 0.999
- normalized growth (locus YLR113W, strain HOG1, hits give low values): 1.02
- normalized growth (locus YLR221C, strain rsa3, hits give low values): 1.01
- normalized growth (locus YLR258W, strain gsy2, hits give low values): 0.995
- normalized growth (locus YLR262C, strain YPT6 (second series), hits give low values): 0.973
- normalized growth (locus YLR320W, strain mms22, hits give low values): 1.01
- normalized growth (locus YLR342W, strain FKS1, hits give low values): 0.987
- normalized growth (locus YLR357W, strain rsc2, hits give low values): 0.954
- normalized growth (locus YLR370C, strain arc18, hits give low values): 0.996
- normalized growth (locus YLR384C, strain iki3, hits give low values): 1.01
- normalized growth (locus YML120C, strain ndi1, hits give low values): 0.983
- normalized growth (locus YMR058W, strain fet3, hits give low values): 1.02
- normalized growth (locus YMR125W, strain sto1, hits give low values): 0.947
- normalized growth (locus YMR129W, hits give low values): 0.994
- normalized growth (locus YMR205C, strain PFK2, hits give low values): 1.01
- normalized growth (locus YMR231W, strain pep5, hits give low values): 0.984
- normalized growth (locus YNL071W, strain lat1, hits give low values): 1.01
- normalized growth (locus YNL183C, strain NPR1, hits give low values): 0.901
- normalized growth (locus YNL209W, strain ssb2, hits give low values): 0.974
- normalized growth (locus YNL248C, strain rpa49, hits give low values): 0.942
- normalized growth (locus YNL322C, strain KRE1 (second series), hits give low values): 0.973
- normalized growth (locus YNR049C, strain mso1, hits give low values): 0.981
- normalized growth (locus YOR001W, strain rrp6, hits give low values): 1.01
- normalized growth (locus YOR070C, strain gyp1, hits give low values): 0.986
- normalized growth (locus YOR080W, strain dia2, hits give low values): 0.969
- normalized growth (locus YOR083W, strain WHI5, hits give low values): 0.94
- normalized growth (locus YOR106W, strain vam3, hits give low values): 0.964
- normalized growth (locus YOR231W, strain MKK1, hits give low values): 0.974
- normalized growth (locus YOR265W, strain rbl2, hits give low values): 0.992
- normalized growth (locus YOR270C, strain vph1, hits give low values): 0.976
- normalized growth (locus YOR290C, strain snf2, hits give low values): 0.984
- normalized growth (locus YPL051W, strain arl3, hits give low values): 0.99
- normalized growth (locus YPL078C, strain atp4, hits give low values): 0.976
- normalized growth (locus YPL106C, strain sse1, hits give low values): 0.973
- normalized growth (locus YPL240C, strain hsp82, hits give low values): 0.995
- normalized growth (locus YPL256C, strain CLN2, hits give low values): 0.988

Compound: CCCCCCCCCCCCCCC[C@H](O)[C@H](N)CO
- normalized growth (locus YAL013W, strain DEP1, hits give low values): 0.976
- normalized growth (locus YAL040C, strain CLN3, hits give low values): 1.05
- normalized growth (locus YCL061C, strain MRC1 (second series), hits give low values): 0.987
- normalized growth (locus YDR363W, strain ESC2, hits give low values): 0.99
- normalized growth (locus YER002W, strain NOP16, hits give low values): 1.03
- normalized growth (locus YGR078C, strain PAC10, hits give low values): 1.01
- normalized growth (locus YMR307W, strain GAS1, hits give low values): 1.01
- normalized growth (locus YNL128W, strain TEP1, hits give low values): 0.222 (active)
- normalized growth (locus YNL175C, strain NOP13, hits give low values): 0.643 (active)
- normalized growth (locus YNL197C, strain WHI3, hits give low values): 1.12 [resistant] (active)
- normalized growth (locus YNL224C, strain SQS1, hits give low values): 0.928
- normalized growth (locus YOR083W, strain WHI5 (second series), hits give low values): 0.811 (active)
- normalized growth (locus YPL055C, strain LGE1, hits give low values): 1.02
- normalized growth (locus YPL241C, strain CIN2, hits give low values): 0.998
